From PubChem
An excerpt weighted towards active compounds, which were near 1.5% of everything screened.
MCL1-BIM inh: inhibitors of MCL1 binding to BIM-BH3, primary screen, biochemical, fluorescence polarization; inhibition, % at 10.9 µM; hit rate 0.68% among 320,000; GST-MCL1 / FITC-Bim-BH3 fluorescence polarization; Induced myeloid leukemia cell differentiation protein Mcl-1 (Homo sapiens), Q07820; AID 2057, 2009;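 active means inhibition above the mean inhibition of all tested compounds plus 3 SD, set per campaign, cut at about 40% in these data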;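 further: 0% = DMSO wells and 100% = unlabeled Bim-BH3 peptide control; higher means more loss of mP so more displacement of Bim peptide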
BCLXL inh: inhibitors of human Bcl-xL, primary screen, biochemical, fluorescence polarization, HTS. Bcl-2-like protein 1 (Homo sapiens), Q07817. AID 2129, 2009. inhibition, % at 10.9 µM. hit rate 0.7% among 320,000. GST-Bcl-xL / FITC-Bim BH3 peptide fluorescence polarization;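 active means inhibition above the mean of all tested compounds plus 3 SD, cutoff set per campaign, cut at about 30% in these data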;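 further: 0% = DMSO wells and 100% = unlabeled Bim-BH3 peptide competitor; inhibitors lower millipolarization by displacing the labeled peptide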
EBV gp42 block: Epstein-Barr virus gp42 inhibitors, primary screen, biochemical, uHTS, fluorescence polarization | Glycoprotein 42 (Epstein-Barr virus (strain AG876)), Q1HVG2 | Fluorescence polarization binding assay, mP read-out | inhibition, % (tested at 21.74 µM) | hit rate 0.42% among 220,000; in the data active means inhibition above about 50%
MEX-5 binding: MEX-5 zinc finger RNA-binding disruptors – biochemical, C. elegans, fluorescence polarization, MLPCN library, primary screen; activity score (negative = inhibition of binding), % at 10 µM; MEX-5/FITC-TCR2 RNA binding; hits give low values; hit rate 0.38% among 300,000; Zinc finger protein mex-5 (Caenorhabditis elegans), Q9XUB2;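 active means inhibition past about -25% in most replicates, and total fluorescence under double the plate's negative control median, limit read from the data; inconclusive means replicates evenly split on the limit, or fluorescence at least double controls; inactive means too little inhibition in most replicates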;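 further: 0% = DMSO and -100% = 5 µM competing unlabeled TCR2 RNA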
Target sequence (Q9XUB2 whole entry, looked up): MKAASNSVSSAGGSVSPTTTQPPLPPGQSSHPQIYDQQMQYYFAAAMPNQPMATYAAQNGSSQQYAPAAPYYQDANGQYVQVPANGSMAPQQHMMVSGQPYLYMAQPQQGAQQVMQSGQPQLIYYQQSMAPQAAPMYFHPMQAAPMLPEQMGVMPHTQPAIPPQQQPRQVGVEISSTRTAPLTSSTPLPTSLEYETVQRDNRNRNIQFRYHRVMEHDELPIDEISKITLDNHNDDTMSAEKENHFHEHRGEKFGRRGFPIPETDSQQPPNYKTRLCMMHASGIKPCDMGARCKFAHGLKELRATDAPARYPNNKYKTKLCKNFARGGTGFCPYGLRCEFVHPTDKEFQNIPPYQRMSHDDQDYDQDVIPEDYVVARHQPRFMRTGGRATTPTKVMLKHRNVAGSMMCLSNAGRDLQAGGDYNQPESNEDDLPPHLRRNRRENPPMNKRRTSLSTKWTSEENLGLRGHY
GLD-1 TGE inh: GLD-1/TGE RNA complex disruptors, primary screen, biochemical, fluorescence polarization | purified GLD-1 + fluorescein TGE RNA | inhibition, % at 5.96 µM | hit rate 0.44% among 320,000 | AID 2280, 2010;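 active means percent inhibition above a per-plate cutoff, the plate mean of test compounds plus 3 SD, cut at about 30% in these data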;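 further: 0% = DMSO wells with GLD-1 and probe and 100% = wells lacking GLD-1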
E coli Lon inh: inhibitors of E. coli Lon protease, primary screen, biochemical, fluorescence polarization. P0A9M0. purified E. coli Lon protease. hit rate 0.42% among 360,000. inhibition, % at 7.94 µM; in the data active means inhibition above about 13%, passing the limit was not always enough;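 further: 0% = enzyme with probe and DMSO and 100% = no enzyme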
Bcl-xL conf: Bcl-xL inhibitors blocking Bim BH3 binding, confirmation, counter-screen for MCL1 inhibitor project, biochemical, fluorescence polarization; GST-Bcl-xL / FITC-Bim BH3 peptide FP binding; AID 2166, 2009; inhibition, % at 10.9 µM; hit rate 54% among 1,700; shares compounds with MCL1-BIM inh;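 active means inhibition above a cutoff equal to the mean inhibition of all tested compounds plus 3 SD, cut at about 30% in these data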;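 further: 0% = DMSO wells and 100% = unlabeled Bim BH3 control peptide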
MCL1 inh confirm: inhibitors of MCL1 binding to BIM-BH3, confirmation, biochemical, fluorescence polarization, triplicate. shares compounds with MCL1-BIM inh. GST-MCL1 / FITC-Bim-BH3 fluorescence polarization. inhibition, % at 10.9 µM. hit rate 61% among 1,700. AID 2168, 2009;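 active means inhibition above the average of all tested compounds plus 3 SD, cut at about 40% in these data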;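 further: 0% = DMSO wells and 100% = unlabeled Bim-BH3 control peptide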
* = called active by the depositor; ? = inconclusive; . = no result given; + = active, no number.

SMILES	MCL1-BIM inh	BCLXL inh	EBV gp42 block	MEX-5 binding	GLD-1 TGE inh	E coli Lon inh	Bcl-xL conf	MCL1 inh confirm
O=C(/C=C/c1ccco1)NC(=S)Nc1cccc(C(=O)O)c1	61*	37*	.	-34*	5	-11	31*	52*
O=C(c1ccccc1F)N1CCN(c2cccc(C(F)(F)F)c2)CC1	-4	-4	-12	-4	4	-6	.	.
COC(=O)c1ccccc1Oc1ccc(NC(=O)C(C)(C)CCl)cc1	3	3	7	2	-7	1	.	.
COc1ccc(NC(=O)NC2(C(=O)N3CCOCC3)CCCCC2)cc1	5	2	.	-6	9	6	.	.
Cc1c(Cl)cccc1NS(=O)(=O)c1ccc2c(c1)C1C=CCC1C(c1ccc(C(=O)O)cc1)N2 (stereo not given)	61*	39*	79*	.	13	1	29	74*
COC(=O)c1cc(NC(=O)Cc2cccs2)cc(C(=O)OC)c1	44*	2	.	-3	-4	-5	3	28
CCSc1nnc(N2C(=O)C(O)=C(C(=O)c3ccco3)C2c2cccc(OC)c2)s1 (stereo not given)	60*	60*	.	-2	79*	19	65*	76*
CCOC(=O)/C(C#N)=C1/C=CN(Cc2ccccc2)C=N1	5	4	-4	-5	2	-3	.	.
O=C(N/N=C/c1cc(Cl)cc(Cl)c1O)c1ccncc1	56*	72*	57*	0	67*	-70	67*	67*
COc1cc(NC(=O)c2noc3c2CCC3)c(OC)cc1Cl	50*	11	-1	-2	5	7	15	53*
O=C1c2ccccc2-c2onc3ccc(Oc4ccccc4)c1c23	61*	63*	-36	-15	37*	-19	20	25
COc1cccc(C(=O)OCC(=O)Nc2sc3c(c2C(N)=O)CCC3)c1O	50*	21	.	.	-5	-17	24	45*
COc1ccc2c(c1)c(CC(=O)OCC(=O)O)c(C)n2C(=O)c1ccc(Cl)cc1	82*	12	-2	4	4	0	4	8
CCC1(CC)Cc2ccccc2-c2nc(-c3ccccc3)oc(=O)c21	0	7	-4	-1	-5	-5	.	.
O=C(NNC(=O)c1ccc(Br)o1)c1ccc(NC(=O)c2ccccc2)cc1	2	3	1	1	-1	1	.	.
Cc1cccc(NC(=O)NCC2CC2)c1	.	.	.	-2	.	-6	.	.
Cc1cc(C)n2c(=O)c3ccc(Cl)cc3nc2c1C#N	51*	21	-5	-3	7	0	6	-1
CC(C)NC(=O)CN1C(=O)c2ccccc2S1(=O)=O	+	5	3	0	6	2	6	-3
CCOC(=O)c1nc2ccccc2s1	-1	6	1	0	0	2	.	.
O=C(OCC1CC(c2ccccc2)=NO1)c1ccco1 (stereo not given)	5	6	-16	-1	4	-6	.	.
COc1ccc(/C=N/NC(=O)COc2cccc3ccccc23)c(C(=O)O)c1OC	54*	6	-3	0	-5	3	10	23
CCCCC(C(=O)NC1CCCC1)N(Cc1ccccc1)C(=O)c1snc(C(N)=O)c1N (stereo not given)	-6	0	.	-2	-4	-15	.	.
CCc1nnc(NC(=O)CSc2nnc(COc3ccccc3)n2-c2ccc(C)cc2)s1	-8	-9	-15	1	10	-3	.	.
COC(=O)C1CSc2[nH]c(=O)sc2C1c1ccccc1 (stereo not given)	119*	107*	-1	-57*	84*	19	88*	109*
Cc1ccc(C2C(C#N)=C(N)Oc3cc(N)ccc32)cc1 (stereo not given)	-4	9	.	-1	3	-16	.	.
SMILES	MCL1-BIM inh	BCLXL inh	EBV gp42 block	MEX-5 binding	GLD-1 TGE inh	E coli Lon inh	Bcl-xL conf	MCL1 inh confirm
COc1ccc([N+](=O)[O-])cc1NC(=S)NC(C)=O	0	3	-8	-1	-5	1	.	.
COc1cc(-c2nc(-c3ccccn3)no2)cc(OC)c1OC	41*	5	-5	-1	2	-9	20	34
O=C(COC(=O)c1ccc([N+](=O)[O-])s1)Nc1ncc(C(F)(F)F)cc1Cl	+	13	34	-2	2	-21	12	16
CCCCNC(=S)NNC(=O)c1ccoc1C	1	0	-12	0	-2	-13	.	.
O=[N+]([O-])c1ccc2[nH]c(O)c(N=NC(=S)Nc3cccnc3)c2c1	42*	18	59*	3	-2	-7	32*	33
Cc1ccc(-c2csc(N3CCN(CCCn4c(-c5ccncc5)nc5ccccc54)CC3)n2)cc1	4	-2	.	0	-3	1	.	.
CCOC(=O)c1cnc(SCC(=O)Nc2cc(OC)ccc2OC)nc1N	-12	-4	-13	-1	0	2	.	.
N#CC(C#N)=Cc1c[nH]c(=O)c(C#N)c1Nc1ccccc1	55*	56*	.	-17	26	2	46*	56*
NC(=O)c1cccnc1Oc1ccc(Cl)cc1Cl	54*	1	-1	3	-3	5	6	-1
Cc1cc(C(=O)N/N=C/c2ccc(-c3ccc([N+](=O)[O-])cc3C)o2)n[nH]1	12	12	.	-16	-7	13	.	.
CC1(OC(=O)c2ccc(Cl)nc2)C(=O)C=C2C=C(c3ccsc3)OC=C2C1=O (stereo not given)	32	23	.	-22	29	.	.	.
Cc1ccc(-c2csc(-c3c[nH]c4ccccc34)n2)c(C)c1	89*	4	12	1	8	4	1	-1
COc1cc(NC(=O)CCCSc2nc(-c3ccco3)cc(C(F)(F)F)n2)cc(OC)c1OC	-1	-1	-11	-3	-3	-9	.	.
